Assay results: PubChem BioAssay
Calls of active or inactive are those of the source.

Legend:
[1] = test system: PRMT1 (protein arginine N-methyltransferase 1); experiment: small molecules binding arginine methyltransferase PRMT1 – biochemical, small-molecule microarray, 635 nm fluorescence, primary screen (AID 1088); conditions: higher = more signal;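 also: binding of Prmt1 protein to compounds spotted on small-molecule microarray slides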
[2] = growth effects on S. cerevisiae YJM789 – YJM789 clinical isolate, OD600, 24 h, basal, primary screen (AID 1089); conditions: higher = more signal, called active from +8 up or from −8 down;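 also: growth of clinical yeast isolate S. cerevisiae YJM 789 seeded 1000 cells per well; test concentration not given here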
[3] = S. pombe growth modifiers, basal conditions – strain 972, OD600, 24 h, no modulator, primary screen (AID 1090);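 also: basal condition with compound alone and no growth modifier present; test concentration not given here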; conditions: S. pombe 972 growth, higher = more signal, called active from +8 up or from −8 down
[4] = budding yeast growth modifiers under rapamycin – strain BY4716, OD600, 96 h, primary screen (AID 1091); also: test concentration not given here; conditions: S. cerevisiae BY4716 + rapamycin, higher = more signal, called active from +8 up or from −8 down
[5] = molecular target: Torsin-1A-interacting protein 2 (Homo sapiens) (UniProt Q8NFQ8); experiment: small molecules binding lysate-expressed LULL1 – cell lysate, human LULL1 lysate, 635/667 nm fluorescence, primary screen (AID 1092); conditions: small-molecule microarray, hLULL1 lysate binding, 635 nm fluorescence; higher = more signal;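 also: probe is lysate of COS7 cells overexpressing human LULL1; score merges per-feature 667 nm fluorescence with signal-to-noise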
[6] = optical density change of DRC41 E. coli – strain DRC41, OD650, 24 h, E. coli filamentation project, primary screen (AID 1093);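 also: MC1000 strain lacking acrAB efflux and sulA so SOS filamentation is blocked; test concentration not given here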; conditions: E. coli DRC41 growth, higher = more signal, called active from +8 up or from −8 down
[7] = probe aLefty2 binding to arrayed compounds – biochemical, biotinylated probe, 635/667 nm fluorescence, primary screen (AID 1094); conditions: small-molecule microarray, higher = more signal;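 also: score merges spot fluorescence near 667 nm with spot signal-to-noise ratio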
[8] = test system: Noggin (protein binding on small-molecule microarray); experiment: small molecules binding Noggin protein – biochemical, 635/667 nm fluorescence, primary screen (AID 1095); conditions: 635 nm fluorescence, higher = more signal;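 also: score merges 667 nm feature fluorescence with signal to noise over triplicate slides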
[9] = molecular target: Neurogenic locus notch homolog protein 3 (Homo sapiens) (UniProt Q9UM47); experiment: small molecules binding NOTCH3 protein – biochemical, 635/667 nm fluorescence, primary screen (AID 1096); conditions: small-molecule microarray, 635 nm fluorescence, higher = more signal
[10] = probe aEGFR binding to arrayed compounds – biochemical, biotinylated probe, 635/667 nm fluorescence, primary screen (AID 1097); conditions: small-molecule microarray, higher = more signal;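 also: probe is a biotinylated anti-EGFR antibody binding compounds printed on slides; score combines fluorescence near 667 nm and signal to noise of each spot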

Torsin-1A-interacting protein 2 (Homo sapiens), sequence (Q8NFQ8 whole entry, looked up): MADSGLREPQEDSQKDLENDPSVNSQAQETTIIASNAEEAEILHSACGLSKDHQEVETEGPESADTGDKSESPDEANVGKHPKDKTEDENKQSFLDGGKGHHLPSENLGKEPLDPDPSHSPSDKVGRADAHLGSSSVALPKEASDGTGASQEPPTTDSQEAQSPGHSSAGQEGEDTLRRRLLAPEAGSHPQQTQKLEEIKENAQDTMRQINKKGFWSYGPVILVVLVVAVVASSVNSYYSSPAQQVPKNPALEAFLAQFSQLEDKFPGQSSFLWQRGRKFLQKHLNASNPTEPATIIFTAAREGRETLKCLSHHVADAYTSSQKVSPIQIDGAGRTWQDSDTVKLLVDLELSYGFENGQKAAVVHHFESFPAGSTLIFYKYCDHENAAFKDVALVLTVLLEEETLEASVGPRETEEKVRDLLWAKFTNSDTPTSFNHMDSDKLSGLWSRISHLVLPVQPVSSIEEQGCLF
Neurogenic locus notch homolog protein 3 (Homo sapiens), sequence (Q9UM47 whole entry, looked up): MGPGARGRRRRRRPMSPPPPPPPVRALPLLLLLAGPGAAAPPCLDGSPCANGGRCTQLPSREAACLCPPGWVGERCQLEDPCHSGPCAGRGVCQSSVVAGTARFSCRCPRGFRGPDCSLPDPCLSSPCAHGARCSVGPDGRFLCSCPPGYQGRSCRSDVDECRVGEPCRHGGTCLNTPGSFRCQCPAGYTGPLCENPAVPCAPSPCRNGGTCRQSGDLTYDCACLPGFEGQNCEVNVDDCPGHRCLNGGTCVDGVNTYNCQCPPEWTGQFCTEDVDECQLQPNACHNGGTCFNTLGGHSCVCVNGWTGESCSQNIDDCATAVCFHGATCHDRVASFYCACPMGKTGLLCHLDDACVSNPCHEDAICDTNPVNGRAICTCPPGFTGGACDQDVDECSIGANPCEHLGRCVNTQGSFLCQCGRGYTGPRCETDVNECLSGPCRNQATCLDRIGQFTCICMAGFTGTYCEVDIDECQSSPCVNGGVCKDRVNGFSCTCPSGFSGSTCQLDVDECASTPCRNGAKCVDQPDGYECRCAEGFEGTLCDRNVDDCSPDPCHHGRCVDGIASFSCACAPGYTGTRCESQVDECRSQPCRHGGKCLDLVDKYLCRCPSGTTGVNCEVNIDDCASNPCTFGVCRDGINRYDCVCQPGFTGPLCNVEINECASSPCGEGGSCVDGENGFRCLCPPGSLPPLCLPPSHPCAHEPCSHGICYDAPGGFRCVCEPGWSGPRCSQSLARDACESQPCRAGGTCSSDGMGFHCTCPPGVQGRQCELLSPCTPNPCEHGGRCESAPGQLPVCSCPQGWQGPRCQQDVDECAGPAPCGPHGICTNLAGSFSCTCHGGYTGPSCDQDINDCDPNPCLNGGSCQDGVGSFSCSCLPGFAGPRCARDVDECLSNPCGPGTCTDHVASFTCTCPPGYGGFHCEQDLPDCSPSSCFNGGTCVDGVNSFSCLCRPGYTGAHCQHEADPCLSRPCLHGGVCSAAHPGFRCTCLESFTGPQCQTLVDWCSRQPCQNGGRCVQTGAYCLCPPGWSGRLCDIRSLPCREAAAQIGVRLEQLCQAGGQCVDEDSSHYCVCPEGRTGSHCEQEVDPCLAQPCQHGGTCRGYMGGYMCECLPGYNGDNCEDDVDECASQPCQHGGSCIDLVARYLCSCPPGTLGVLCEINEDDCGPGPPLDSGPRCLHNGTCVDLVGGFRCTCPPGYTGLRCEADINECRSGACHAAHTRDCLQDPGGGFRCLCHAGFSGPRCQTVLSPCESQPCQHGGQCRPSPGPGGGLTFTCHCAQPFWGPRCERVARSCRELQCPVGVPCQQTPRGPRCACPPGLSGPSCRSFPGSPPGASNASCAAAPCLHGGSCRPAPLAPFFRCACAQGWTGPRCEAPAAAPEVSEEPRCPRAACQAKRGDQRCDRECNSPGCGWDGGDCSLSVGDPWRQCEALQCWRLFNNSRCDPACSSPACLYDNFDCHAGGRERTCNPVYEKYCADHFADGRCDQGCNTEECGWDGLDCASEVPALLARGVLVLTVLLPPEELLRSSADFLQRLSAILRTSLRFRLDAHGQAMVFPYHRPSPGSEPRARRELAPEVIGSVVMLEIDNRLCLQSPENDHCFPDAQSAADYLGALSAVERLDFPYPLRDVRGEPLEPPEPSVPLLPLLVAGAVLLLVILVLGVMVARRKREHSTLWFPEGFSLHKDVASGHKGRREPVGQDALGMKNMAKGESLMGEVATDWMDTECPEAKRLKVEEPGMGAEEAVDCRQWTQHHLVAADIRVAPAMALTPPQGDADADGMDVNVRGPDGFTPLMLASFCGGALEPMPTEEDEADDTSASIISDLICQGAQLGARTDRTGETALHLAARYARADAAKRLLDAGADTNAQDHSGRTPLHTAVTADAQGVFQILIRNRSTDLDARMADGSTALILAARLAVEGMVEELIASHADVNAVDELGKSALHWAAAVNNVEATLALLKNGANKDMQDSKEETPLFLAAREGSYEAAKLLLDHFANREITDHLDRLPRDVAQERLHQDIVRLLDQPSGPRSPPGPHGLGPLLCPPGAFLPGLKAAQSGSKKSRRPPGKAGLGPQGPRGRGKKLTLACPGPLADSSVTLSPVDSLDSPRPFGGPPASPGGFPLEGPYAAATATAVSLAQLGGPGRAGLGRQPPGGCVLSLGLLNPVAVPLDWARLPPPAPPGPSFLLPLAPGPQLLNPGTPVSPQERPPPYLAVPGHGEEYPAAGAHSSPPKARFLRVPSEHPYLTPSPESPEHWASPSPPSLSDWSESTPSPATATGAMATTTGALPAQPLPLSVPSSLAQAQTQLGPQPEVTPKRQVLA

Row | SMILES | composite z-score [1] | z-score [2] | z-score [3] | z-score [4] | composite z-score [5] | z-score [6] | composite z-score [7] | composite z-score [8] | composite z-score [9] | composite z-score [10]
1 | CCOC(=O)C1=CCC(c2ccc(F)cc2)N(S(=O)(=O)c2ccc(C)cc2)C1 (stereo not given) | 0.249 | 0.265 (inactive) | 0.639 (inactive) | 1.68 (inactive) | 0.799 | -0.704 (inactive) | -0.0396 | -0.0456 | 0.284 | -0.0839
2 | C=CC[C@]1(C(N)=O)N=C(c2ccc(OCCCO)cc2)O[C@H]1c1ccccc1 | 0.243 | -0.52 (inactive) | -0.0257 (inactive) | -0.953 (inactive) | 2.17 | 0.0588 (inactive) | 0.0493 | 0.201 | -0.674 | -0.165
3 | COC(=O)C(CC#Cc1ccc2c(c1)[C@]1(C(=O)N2)[C@H](c2ccc(O)cc2)N2[C@H](c3ccccc3)[C@H](c3ccccc3)OC(=O)[C@H]2[C@@H]1C(=O)N1CCN(c2ncccn2)CC1)C(=O)OC | 1.55 | 1.07 (inactive) | 0.516 (inactive) | 1.93 (inactive) | 3.21 | 0.248 (inactive) | 0.107 | 0.24 | 0.975 | 0.0167
4 | C=CCNC(=O)[C@H]1[C@@H]2C(=O)O[C@@H](c3ccccc3)[C@@H](c3ccccc3)N2[C@@H](c2ccc(OCCO)cc2)[C@]12C(=O)Nc1ccc(C#CCC(C(=O)OC)C(=O)OC)cc12 | 1.56 | 1.63 (inactive) | 1.79 (inactive) | 5.79 (inactive) | 2.74 | 0.0251 (inactive) | 0.187 | 0.608 | 1.08 | -0.004
5 | NCCCCCNC(=O)[C@H]1C[C@H]2C(=O)N[C@@H](Cc3ccccc3)C(=O)N2[C@H]1c1cccc(OCCO)c1 | 0.788 | 0.693 (inactive) | -1.42 (inactive) | -0.763 (inactive) | 1.6 | 0.631 (inactive) | 0.662 | -0.0079 | 0.478 | 0.0115
6 | NCCCCCCNC(=O)[C@H]1C[C@H]2C(=O)N[C@@H](Cc3ccccc3)C(=O)N2[C@H]1c1cccc(OCCO)c1 | 0.753 | 0.106 (inactive) | 0.269 (inactive) | -0.689 (inactive) | 1.66 | 0.524 (inactive) | 0.255 | 0.337 | 0.347 | 0.0562
7 | C=C(CCCC)/C(=C/C[C@@H](OC(C)=O)c1ccccc1OCCO)c1cc(C(=O)OC)ccc1OC | 0.252 | 1.03 (inactive) | 0.404 (inactive) | -0.358 (inactive) | 0.615 | 0.531 (inactive) | -0.12 | 0.0643 | -0.218 | -0.185
8 | C=C(/C(=C/C[C@H](OC(C)=O)c1ccc(OCCO)cc1)c1cc(C(=O)OC)ccc1OC)C(C)C | 1.55 | 0.71 (inactive) | -0.299 (inactive) | -0.874 (inactive) | 2.79 | 0.806 (inactive) | -0.0616 | 1.39 | 0.51 | -0.0828
